The record followed here is PubChem BioAssay AID1476 (National Center for Advancing Translational Sciences (NCATS), 2009).

The campaign covered roughly 200,000 compounds. About 4,500 (2.2%) were called active. Roughly 12% stayed inconclusive and do not appear here. This is one part of a sample in which actives are shown more often than they occur. Unmarked numbers belong to inactive results. Calls follow the shape of the dose curve; as a rule, active = well fitted inhibition curve with a large enough effect; inconclusive = small, poorly fitted or top-dose-only effect, or effect the other way; inactive = flat fitted curve, though single readings scatter.
Potency is read from the fitted curve at half-maximal effect.

Chain of Cruzipain (Trypanosoma cruzi) (P25779 123-467 limits assumed): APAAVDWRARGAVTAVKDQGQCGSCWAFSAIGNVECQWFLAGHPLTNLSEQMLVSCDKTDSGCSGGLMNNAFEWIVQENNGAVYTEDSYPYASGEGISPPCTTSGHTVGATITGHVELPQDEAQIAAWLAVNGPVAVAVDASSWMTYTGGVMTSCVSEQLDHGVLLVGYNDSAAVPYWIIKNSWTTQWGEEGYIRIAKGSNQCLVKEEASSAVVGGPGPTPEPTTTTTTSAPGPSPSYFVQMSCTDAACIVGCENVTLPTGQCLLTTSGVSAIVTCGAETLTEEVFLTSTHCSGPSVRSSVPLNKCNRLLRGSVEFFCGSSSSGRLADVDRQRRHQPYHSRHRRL

In the assay the target is Cruzipain (Trypanosoma cruzi) (UniProt P25779). The experiment in a line: qHTS Assay for Promiscuous and Specific Inhibitors of Cruzain (without detergent). Also: nearly all actives have a fitted effect of over 40% in size.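 As to max response, negative = inhibition: plate controls were enzyme without inhibitor for no effect and buffer without enzyme for full effect.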 Conditions: purified cruzain, Z-FR-AMC fluorescence, no detergent. The method in brief:
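Purified cruzain at 1.5 nM, pre-incubated 15 min with compound at room temperature in 100 mM sodium acetate pH 5.5, 5 mM DTT, 0.00005% Triton X-100. Reaction started with 2 uM Z-FR-AMC; AMC fluorescence increase over 60 s gives rate.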
Background: In qHTS, concentration-response curves come from the screen itself.
Take `O=C(CSc1nc2ccccc2[nH]1)c1cccs1`: the max response, negative = inhibition is -7.22%.
The same measure, in the same setting: the result for `Cc1ccc(C2C=C(c3ccc(Cl)cc3)Nc3nc(NC(=O)CCC(=O)O)nn32)cc1` (stereo not drawn) reads -6.04%.
Still for that read-out and setting: the value for `Cc1cccc(-n2ccnc2SCC(=O)Nc2cc(C(F)(F)F)ccc2Cl)c1` was -5.01%.
Regarding `CCc1ccc(NC(=O)CSc2nc3c([nH]c4ccccc43)c(=O)n2-c2cccc(OC)c2)cc1`, the Potency is 12.6 µM (active).
As for `CCOc1ccc(NC(=O)CSc2c3c(nc4ccccc24)CCCC3)cc1`, the max response, negative = inhibition is 1.83%.
On to `COc1ccc(-n2c(=O)c3ccccc3n(Cc3ccccc3Cl)c2=O)cc1`, for which the max response, negative = inhibition is 6.51%.
Turning to `Cc1cc(C(=O)OCC(=O)N2c3ccccc3NC(=O)C2(C)C)c(C)n1-c1ccccc1`, the max response, negative = inhibition is -5.2%.
`CCC(CC)c1nn2cc(-c3ccccc3)nc2s1`: the max response, negative = inhibition is -2.39%.
Still for that read-out and setting: the result for `CC(C)(C)n1nnnc1C(c1ccc(Cl)cc1)N1CCSCC1` (stereo not drawn) reads -17.6%; that for `COc1cc2c(cc1O)C(SC)=NC(C)(C)C2`, -12.8%.
For the compound `O=C(Cc1c[nH]c2ccccc12)OCCOC(=O)Cc1c[nH]c2ccccc12`, the max response, negative = inhibition was 1.16%.
The same measure, in the same setting: the value for `CSc1cccc(NC(=O)CN2C(=O)CCc3cc(S(=O)(=O)N4CCCCC4)ccc32)c1` was -6.74%.
`Cc1ccc(Cn2c(=O)n(CCCC(=O)NCc3ccccc3Cl)c(=O)c3ccccc32)cc1`: the max response, negative = inhibition was 3.97%.
On to `COc1ccc(-c2c(C)cc3oc(=O)cc(-c4ccccc4)c3c2C)cc1F`, for which the Potency was 39.8 µM (active).
For `c1ccc(-c2nnc(SCc3nc4ccccc4[nH]3)o2)cc1`, the Potency was 12.6 µM (active).
Regarding `O=C(CCn1c(=O)c2sccc2n(Cc2ccc(F)cc2)c1=O)NCc1ccc2c(c1)OCO2`, the max response, negative = inhibition was 2.68%.
The same measure, in the same setting: the result for `CC(=O)c1ccc(NS(=O)(=O)c2ccc(-c3cc(C)no3)s2)cc1` reads -22.1%; that for `Cc1ccc(NC(=O)c2cc3cc(C)ccc3n2C)cc1`, -3.53%.
Take `Oc1c(C(c2ccc(F)cc2)N2CCN(Cc3ccccc3)CC2)sc2nc(-c3ccco3)nn12` (stereo not drawn): the max response, negative = inhibition is 1.08%.
Same read-out and setting: the value for `COc1cccc2cc(-c3nc(Cl)c4c5c(sc4n3)CC(C)CC5)c(=O)oc12` (stereo not drawn) was -8.92%.
As to `Cc1cccc(-n2c(C)cc(/C=N/NC(N)=S)c2C)c1`, the max response, negative = inhibition is -26.1%.
Regarding `Cc1ccc(Nc2c(-c3ccc(Cl)cc3)nc3sccn23)c(C)c1`, the Potency was 31.6 µM (active).
As for `Cc1ccc(CNC(=O)CCc2c(C)nn(-c3ccc(N4CCCC4)nn3)c2C)cc1`, the max response, negative = inhibition was -1.47%.
With `O=C(c1cn(-c2ccccc2)nc1-c1cccnc1)N1CCCCC1`, the max response, negative = inhibition was -0.942%.
Consider `O=C(Nc1ccccc1)c1ccc2c(c1)OCO2`, for which the max response, negative = inhibition was 1.37%.
Regarding `Cc1cccc(-n2ncc(C(=O)N3CCN(c4ccc(Cl)cc4)CC3)c2C2CCN(C(=O)OC(C)(C)C)CC2)c1`, the max response, negative = inhibition was -21.4%.
On to `CCn1c(=N)c(S(=O)(=O)c2ccc(F)cc2)cc2c(=O)n3ccccc3nc21`, for which the Potency is 20 µM (active).
With `CCOc1ccc(S(=O)(=O)c2cn(Cc3ccc(OC)cc3)c3ccc(F)cc3c2=O)cc1`, the max response, negative = inhibition is 0.948%.
`CCOC(=O)c1ccccc1NC(=O)CCc1c(C)nc2c(c1C)c(=O)n(C)c(=O)n2C`: the max response, negative = inhibition was -1.55%.
Turning to `COc1ccc(Nc2cc(=O)oc3ccccc23)cc1`, the max response, negative = inhibition is -23.8%.
Still for that read-out and setting: the result for `COc1cccc(C(=O)Nc2ccc(N3CCCC3)cc2)c1` reads -20.3%; that for `COc1ccc(C(=O)CSc2nnc(NC(=O)C3CC(=O)N(c4cccc(OC)c4)C3)s2)cc1` (stereo not drawn), -5.43%.
In the case of `Cc1nc(Nc2ccc3c(c2)OCCO3)c2nnn(Cc3ccccc3Cl)c2n1`, the max response, negative = inhibition was -5.56%.
Consider `CCn1cc(C(=O)NCc2ccc(C)cc2)c(=O)c2cc(S(=O)(=O)N3CCc4ccccc4C3)ccc21`, for which the max response, negative = inhibition is -8.13%.
Regarding `CN(C)c1ccc(-n2cccc2/C=C2/SC(=Nc3ccc(F)cc3)NC2=O)cc1`, the Potency is 10 µM (active).
For the compound `COC(=O)c1ccc(CSc2ccccc2C)o1`, the max response, negative = inhibition is -6.13%.
Same read-out and setting: the result for `COc1c(Cl)cc(Cl)cc1C(=O)Nc1cccc2cccnc12` reads -4.23%.
On to `CCCN1C(=O)C(O)(CC(=O)c2ccc(CC)cc2)c2cc(Br)ccc21` (stereo not drawn), for which the max response, negative = inhibition was 2.6%.
In the case of `Cc1ccc(-c2c3c(=O)n(C)c(=O)n(C)c3cn2-n2cnnc2)cc1`, the Potency is 12.6 µM (active).
In the case of `COc1ccc(OC(C)C(=O)NCCc2nc3ccccc3[nH]2)cc1` (stereo not drawn), the max response, negative = inhibition was -6.55%.
On to `COc1cc2c(=O)c(S(=O)(=O)c3ccc(C(C)C)cc3)cn(Cc3ccccc3C)c2cc1OC`, for which the max response, negative = inhibition was 19.9%.
Same read-out and setting: the value for `O=C(Cn1c(=O)n(Cc2ccccc2)c(=O)c2sc3ccccc3c21)Nc1ccccc1F` was 9.77%; that for `Cc1cccc(C(=O)NCCc2nc3ccccc3n2Cc2ccccc2Cl)c1` was 15.2%.
Take `Cc1ccccc1CS(=O)(=O)CC1Nc2ccc(C(=O)NCc3ccc(Cl)cc3)cc2NC1=O` (stereo not drawn): the max response, negative = inhibition is -11.5%.
For `CCn1c2ccccc2c2cc(NC(=O)COC(=O)c3cc(S(=O)(=O)N4CCCCC4)ccc3Cl)ccc21`, the Potency was 6.31 µM (active).
In the case of `COc1cc(/C=N\NC(=O)CNC(=O)c2cccc([N+](=O)[O-])c2)ccc1O`, the max response, negative = inhibition was 6.36%.
The same measure, in the same setting: the result for `Cc1cc(C(=O)OCC(=O)Nc2nnc(C(C)C)s2)c2ccccc2n1` reads -3.17%.
For the compound `CC(C)(C)C(=O)c1cnc(Nc2ccccc2)s1`, the max response, negative = inhibition was -10.8%.
Same read-out and setting: the value for `COc1cccc(N2CC(NC(=O)/C=C\c3ccccc3)CC2=O)c1` (stereo not drawn) was -5.97%; that for `O=S(=O)(c1ccc(Cl)cc1)c1nnn2c1nc(NC1CCCC1)c1sccc12` was 1.8%.
`COc1ccc(NC(=O)c2ccc3oc(=O)c(S(=O)(=O)c4ccc(F)cc4)cc3c2)c(OC)c1`: the max response, negative = inhibition was -3.78%.
`Cc1ccccc1-c1nc2cc(NC(=O)c3cccc(OCCC(C)C)c3)ccc2o1`: the max response, negative = inhibition was -8.64%.
Turning to `CC(C)(C)c1ccc(OCC(=O)N2CCC(c3nc4ccccc4s3)CC2)cc1`, the max response, negative = inhibition was -14.4%.
On the same count and under the same terms, the result for `O=C(c1ccc2c(c1)N(Cc1ccccc1)C(=O)c1ccccc1S2(=O)=O)N1CCC(Cc2ccccc2)CC1` reads 1.2%.
As to `O=C(NCCc1ccccc1)c1ccc(OCCOc2ccccc2)cc1`, the Potency is 20 µM (active).
As to `CCOc1ccccc1NC(=O)C1CCCN(S(=O)(=O)c2cn(C)cn2)C1` (stereo not drawn), the max response, negative = inhibition is -18.2%.
On the same count and under the same terms, the result for `Cc1ccc(CCNC(=O)C2CCN(c3nnc(-n4cccc4CNc4ccc(C)cc4)s3)CC2)cc1` reads -8.42%.
The same measure, in the same setting: the result for `CCC(=O)N1CCc2cc(S(=O)(=O)NCCC(=O)Nc3cccc(C)c3C)ccc21` reads -1.54%; that for `COc1cc(CNCCSc2nnnn2C)ccc1OCc1ccc(Cl)cc1Cl`, 8.01%.
In the case of `N#CC1=C(SCc2ccccc2)NC(=O)C(C#N)C12CCCC2` (stereo not drawn), the max response, negative = inhibition was -1.74%.
For `CCOC(=O)c1cc(-c2ccccc2)n(-c2cccc(C(=O)Nc3cc(OC)cc(OC)c3)c2)c1C`, the max response, negative = inhibition was -4.47%.
In the case of `COc1ccc(NC(=S)NCc2cccs2)c(OC)c1`, the max response, negative = inhibition is 1.46%.
As to `COc1ccc(NC(=O)Cn2c(=O)n(Cc3ccc(C(=O)NCc4ccccc4Cl)cc3)c(=O)c3ccccc32)cc1`, the Potency is 10 µM (active).
`CNc1nc(SC)nc(N(C#N)CC(=O)OC)n1`: the Potency is 25.1 µM (active).
In the case of `Cc1cccc(-n2c(SCC(N)=O)nc3c(c2=O)C2(CCCCC2)Cc2ccccc2-3)c1`, the max response, negative = inhibition was -0.318%.
`CCCOC(=O)c1c(NC(=O)c2cnn3c2NC(c2ccccc2)CC3C(F)(F)F)sc2c1CCCC2` (stereo not drawn): the Potency was 5.01 µM (active).
On to `CCCN(CCC)CCNC(=O)Cn1cnc2sc(C)c(S(=O)(=O)N3CCC(C)CC3)c2c1=O`, for which the max response, negative = inhibition is -2.05%.
Still for that read-out and setting: the value for `NS(=O)(=O)c1ccc(N=Cc2ccc(Br)s2)cc1` was -5.17%.
On the same count and under the same terms, the value for `CC(C)Nc1nc(N(c2ccccc2)c2ccccc2)nc(-n2ccnc2)n1` was 11.1%.
On the same count and under the same terms, the result for `CCc1c(C)sc(NC(=O)C2c3ccccc3Oc3ccccc32)c1C(=O)OC(C)C` reads -24.3%.
Consider `CCc1ccccc1NC(=O)c1ccc2nc(CCc3ccccc3)oc2c1`, for which the max response, negative = inhibition was 1.42%.
`CC1=CC(=C(C#N)c2nc3ccccc3s2)C=C(C)N1c1ccc(F)cc1F`: the Potency is 31.6 µM (active).
Turning to `Cc1ccc(-c2nc3cccc(C)n3c2Nc2ccc3c(c2)OCCO3)cc1`, the max response, negative = inhibition was -0.169%.
The same measure, in the same setting: the result for `CCCN1CCN(CCCNC(=O)c2cnn(-c3ccc(C)cc3)c2-n2cccc2)CC1` reads 7.09%; that for `CCCCOc1ccc(CNC(=O)c2ccc3c(c2)N(C)C(=O)C2CCCCN32)cc1` (stereo not drawn), 13.9%; that for `COc1ccccc1NC(=O)c1oc2ccccc2c1NC(=O)COc1ccccc1OC`, -7.97%.
On the same count and under the same terms, the value for `Cc1cccc(CC(=O)N2CCN=C2SCc2ccc([N+](=O)[O-])cc2)c1` was -7.03%.
For the compound `Cc1cccc(COc2ccccc2/C=N/Nc2ccc([N+](=O)[O-])cc2)c1`, the Potency is 25.1 µM (active).
As for `Cc1cc([N+](=O)[O-])ccc1NCc1cccc([N+](=O)[O-])c1`, the max response, negative = inhibition was 2.12%.
The same measure, in the same setting: the result for `N#Cc1ccc(-c2cccs2)nc1SCc1ccc(Br)cc1` reads -6.69%; that for `COc1ccc2c(c1)c(N1CCCC1=O)c(C(=O)Nc1ccccc1C(F)(F)F)n2C`, -10%; that for `COc1ccc(C(=O)N2CCC(c3nc4ccccc4o3)CC2)cc1`, 14.3%.
With `Cc1ccc(-c2noc(-c3nnn(-c4cccc(C(F)(F)F)c4)c3N)n2)cc1`, the max response, negative = inhibition was 1.55%.
As for `CCSc1nnc(NC(=O)c2ccc(C)cc2)s1`, the Potency was 0.631 µM (active).
For the compound `CCSc1nnc(NC(=O)Cc2ccccc2OC)s1`, the max response, negative = inhibition is 0.739%.
Turning to `CCSc1nnc(NC(=O)c2cc(=O)c3cc(C)c(C)cc3o2)s1`, the max response, negative = inhibition was -5.87%.
With `Cc1ccccc1OCc1nc2c3cnn(-c4ccccc4F)c3ncn2n1`, the max response, negative = inhibition is -7.52%.
As for `COc1cc(OC)c(NC(=O)Cc2ccc(-n3c(C)nc4cccnc43)cc2)cc1Cl`, the max response, negative = inhibition is 4.77%.
